In general, inhibition refers to the change of the read-out against control, counted positive when it falls.

Drawing on PubChem BioAssay AID651610 (Broad Institute, 2012), this text covers inhibition for 65 molecules.

Among all 360,000 compounds or so, about 3,900 (1.1%) were called active. Many of the other results were omitted from the sample, so actives are more common in it than they were. Values without a mark were called inactive.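 How the source made its calls: active means mean replicate inhibition score of at least 50 and every replicate individually at or above 50; inconclusive means only one of the two criteria met; inactive means mean below 50 and not all replicates reaching 50.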

The nature of the assay: blockers of JRFL envelope-mediated fusion – HeLa-JRFL effector, CEM21 target cells, luciferase, primary screen (AID 651610).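 Further: 0% = plate neutral controls and 100% = maraviroc near 300 nM.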 To be noted: HeLa-JRFL Env/CEM21 cell fusion, stronger effect = higher value; at 16.7 µM unless noted.
As for `O=C(N[C@H]1CC[C@@H](CCNC(=O)C2CCC2)O[C@@H]1CO)c1ccncc1`, the inhibition is 7.35%. Take `C[C@H]1CN([C@@H](C)CO)C(=O)CCCn2nncc2CO[C@H]1CN(C)Cc1ccccc1`: the inhibition is -11.7%. Regarding `CS(=O)(=O)N(CC(=O)NC1CCCC1)Cc1ccc(F)cc1`, the inhibition was 12.4% [at 12.3 µM]. For `O=C(Cc1ccncc1)NCC[C@H]1CC[C@H](NC(=O)C2CC2)[C@H](CO)O1`, the inhibition was 4.94%. `COc1ccc(NC(=O)Nc2ccc3c(c2)C(=O)N([C@H](C)CO)C[C@H](C)[C@H](CN(C)S(=O)(=O)c2ccc(OC)cc2)O3)cc1`: the inhibition was 59.4% (active). Then `COc1ccc2c3c([nH]c2c1)[C@@H](CO)N(C(=O)Nc1cccc(F)c1)CC31CCN(S(=O)(=O)c2ccccc2)CC1`, with 80.9% (active); and `C[C@@H]1CN([C@@H](C)CO)C(=O)Cc2cc(NC(=O)Nc3ccccc3)ccc2O[C@@H]1CN(C)S(=O)(=O)c1ccc(F)cc1`, with 56.4% (active). `C[C@H]1CN([C@@H](C)CO)C(=O)Cc2cc(NC(=O)C3CC3)ccc2O[C@H]1CN(C)C(=O)Nc1ccc(C(F)(F)F)cc1`: the inhibition is 3.78%. For the molecule `Clc1ccc(C2CC(c3cccs3)n3ncnc3N2)cc1Cl` (stereo not given), the inhibition is 91.8% [at 12.3 µM] (active). As for `C[C@@H]1CN([C@@H](C)CO)C(=O)Cc2cc(NS(C)(=O)=O)ccc2O[C@H]1CN(C)S(=O)(=O)c1ccc(F)cc1`, the inhibition is -0.637%. Turning to `C/C=C/c1cnc2c(c1)C(=O)N([C@H](C)CO)C[C@H](C)[C@@H](CN(C)C(=O)Nc1ccc(C(F)(F)F)cc1)O2`, the inhibition is 0.996%. To `CO[C@@H]1CN(C)C(=O)c2cc(NC(=O)c3ccc(F)cc3)ccc2OC[C@H](C)N(C(=O)CN(C)C)C[C@H]1C` belongs 6.25%; to `O=C(CN1CCOCC1)Nc1ccc(NC(=O)CN2CCOCC2)c(Cl)c1`, -13.8% [at 12.3 µM]; to `O=C(NNC(=O)c1ccc(-c2ccccc2)cc1)Nc1ccccc1`, 17% [at 12.3 µM].

`COc1ccc(NS(=O)(=O)c2ccc(NC(C)=O)cc2)cc1OC`: the inhibition was 62.4% [at 12.3 µM] (active). Turning to `c1ccc(-c2cnc(CN3CCN(c4ccccc4)CC3)o2)cc1`, the inhibition was 3.52% [at 12.3 µM].

For `C[C@@H]1CCCCO[C@@H](CN(C)Cc2ccc(C(F)(F)F)cc2)[C@@H](C)CN([C@H](C)CO)C(=O)c2cc(NC(=O)Nc3ccccc3)ccc2O1`, the inhibition was 9.84%.

As for `O=C(CSc1nc(O)c(Cc2ccccc2)c(=O)[nH]1)Nc1nc2c(s1)CCCC2`, the inhibition is 25.1% [at 12.3 µM]. On to `COCc1cn(CC[C@@H]2CC[C@@H](NC(=O)Cc3cccnc3)[C@@H](CO)O2)nn1`, for which the inhibition was 7.99%. To `CCNC(=O)N(CC)C[C@H]1N[C@@](CC)(C(=O)OC)[C@H]2C(=O)N(Cc3ccccc3)C(=O)[C@@H]12` belongs -2.99% [at 12.3 µM]; to `Cc1cc(C)cc(OCC(=O)NCc2cc(C)nc3ccccc23)c1`, 31.3% [at 12.3 µM]. Turning to `O=C(C[C@@H]1C[C@H]2c3cc(NC(=O)Nc4ccccc4)ccc3O[C@H]2[C@@H](CO)O1)NC1CCCCC1`, the inhibition is 6.41%. Take `C[C@@H]1CN([C@@H](C)CO)S(=O)(=O)c2ccc(C#CC3(O)CCCC3)cc2O[C@H]1CN(C)C(=O)c1ccncc1`: the inhibition is -22.7%. With `O=C(C[C@H]1C[C@@H]2c3cc(NS(=O)(=O)c4ccc(F)cc4)ccc3O[C@@H]2[C@H](CO)O1)NCc1cccc(F)c1`, the inhibition was 54.4%. Then `O=C(C[C@@H]1CC[C@@H]2[C@H](COC[C@H](O)CN2Cc2ccc(F)cc2)O1)NCc1ccncn1`, with -13.2%; and `C[C@H](CO)N1C[C@H](C)[C@H](CN(C)C(=O)Nc2ccc(C(F)(F)F)cc2)Oc2ccc(NC(=O)Nc3ccccc3)cc2C1=O`, with 15.8%. On to `Cc1cccc(N2C(=O)N3[C@H](c4ccc(F)cc4)[C@@H]4C(=O)N(C5CCCCC5)C(=O)[C@@H]4[C@]3(Cc3ccccc3)C2=O)c1`, for which the inhibition is 55.1% [at 12.3 µM] (active).

As for `C[C@@H]1CN([C@@H](C)CO)C(=O)c2cc(NC(=O)C3CCCCC3)ccc2O[C@@H](C)CCCCO[C@@H]1CN(C)Cc1ccc(C(=O)O)cc1`, the inhibition is 10.8%. As for `CCN1C(=O)[C@@H]2[C@@H](c3ccc(-c4cccc(Cl)c4)cc3)N3CCC[C@@]3(C(=O)OC)[C@@H]2C1=O`, the inhibition is -3.1% [at 12.3 µM]. On to `Cc1noc(C)c1S(=O)(=O)Nc1ccc2c(c1)C(=O)N([C@H](C)CO)C[C@@H](C)[C@@H](CN(C)S(=O)(=O)c1ccc(Cl)cc1)O2`, for which the inhibition was -6.25%. In the case of `Cn1c(SCc2ccc(F)cc2)nnc1-c1ccncc1`, the inhibition is 8.23% [at 12.3 µM]. In the case of `C[C@H](CO)N1C[C@H](C)[C@H](CN(C)S(=O)(=O)c2ccccc2)Oc2c(NC(=O)Nc3ccccc3)cccc2C1=O`, the inhibition was -1.17%. For the molecule `C[C@H]1CN([C@@H](C)CO)C(=O)Cc2cc(NC(=O)Cc3ccccc3)ccc2O[C@H]1CN(C)S(=O)(=O)c1cccs1`, the inhibition is 98.7% [at 12.3 µM] (active).

Consider `Cc1cc(C)c(CN2CCN(C(=O)Cn3ccc(NC(=O)OCc4ccccc4)nc3=O)CC2)c(C)c1`, for which the inhibition is 72.2% [at 12.3 µM] (active). As for `COc1ccc(S(=O)(=O)Nc2ccc3c(c2)C(=O)N([C@@H](C)CO)C[C@H](C)[C@@H](CN(C)C(=O)NC(C)C)OCCCC[C@H](C)O3)cc1`, the inhibition is 1.4%.

Regarding `COc1ccc(-c2cn[nH]c2-c2ccc(OC)cc2)cc1`, the inhibition is 60.2% [at 12.3 µM] (active). To `COc1ccccc1CNc1nc(Nc2ccccc2Cl)c2sccc2n1` belongs 20.5% [at 12.3 µM]; to `Nc1ccn(CC(=O)N2CCN(c3ccccn3)CC2)c(=O)n1`, 15.1% [at 12.3 µM]. Consider `Cc1cccc(N(CC(O)CN(C)C)S(=O)(=O)c2ccccc2)c1` (stereo not given), for which the inhibition was -28.3% [at 12.3 µM]. In the case of `C[C@H](CO)N1C[C@H](C)[C@@H](CN(C)S(=O)(=O)c2cn(C)cn2)OCCCC[C@H](C)Oc2ccc(NC(=O)Cc3ccccc3)cc2C1=O`, the inhibition was -9.54%. On to `CCOC(=O)c1c(C)[nH]c2c1-c1ccccc1C(=O)C2=O`, for which the inhibition is 58.9% [at 12.3 µM] (active). As to `CCCCCCSc1ccc([C@@H]2[C@@H]3C(=O)N(CC)C(=O)[C@@H]3[C@]3(C(=O)OC)CCCCN23)cc1OC`, the inhibition is 73.2% [at 12.3 µM] (active). In the case of `NC(c1csc(NC(=O)Nc2cccc(C(F)(F)F)c2)n1)C1CCCCC1` (stereo not given), the inhibition was 61% [at 12.3 µM] (active).

`C[C@H](CO)N1C[C@H](C)[C@H](CN(C)C(=O)NC2CCCCC2)Oc2ccc(NC(=O)c3ccncc3)cc2CC1=O`: the inhibition was -6.85%. For `Cc1cccc(-n2c(=O)c3c(C)c(C)sc3n(CC(N)=O)c2=O)c1`, the inhibition was 16% [at 12.3 µM]. For `CCCNC(=O)N1C[C@@H](O)COC[C@@H]2O[C@H](CC(=O)N3CCN(C)CC3)CC[C@H]21`, the inhibition was -4.93%. Regarding `CCCNC(=O)Nc1ccc2c(c1)C(=O)N(C)C[C@H](OC)[C@@H](C)CN(C)[C@@H](C)CO2`, the inhibition is 18.7%. Take `O=C(C[C@H]1C[C@H]2c3cc(NS(=O)(=O)c4ccc(F)cc4)ccc3O[C@H]2[C@H](CO)O1)NCc1cc(F)ccc1F`: the inhibition was -74.8% [at 12.3 µM]. `Cc1noc(C)c1NC(=O)N(C)C[C@@H]1OCCCC[C@H](C)Oc2ccc(NC(=O)c3ccccc3)cc2C(=O)N([C@@H](C)CO)C[C@@H]1C`: the inhibition was 18.4%. As for `Cc1cccc(-n2c(SCC(N)=O)nc3c(c2=O)C2(CCCCC2)Cc2ccccc2-3)c1`, the inhibition is 87% [at 12.3 µM] (active). Then `CN(Cc1ccc(F)cc1)C(=O)CN1C(=O)c2ccccc2S1(=O)=O`, with -26% [at 12.3 µM]. Turning to `N#C[C@H]1[C@H](c2ccc(-c3ccccc3)cc2)[C@@H](CO)N1C(=O)Cc1ccccc1`, the inhibition was -31.2%. As to `Cc1ccccc1-n1cc(CNC(=O)C2CCC(=O)N(C3CC3)C2)cn1` (stereo not given), the inhibition is 5.76% [at 12.3 µM]. As for `CC(C)NC(=O)Nc1ccc2c(c1)C(=O)N([C@@H](C)CO)C[C@H](C)[C@H](CN(C)S(=O)(=O)c1cccs1)O2`, the inhibition was -7.33%. To `COc1ccccc1-c1cnc2c(c1)C(=O)N([C@@H](C)CO)C[C@H](C)[C@@H](CN(C)C(C)=O)O2` belongs 0.851%; to `COc1ccc(NC(=O)N(C)C[C@@H]2Oc3ccc(NC(=O)Cc4cn(C)c5ccccc45)cc3CC(=O)N([C@@H](C)CO)C[C@H]2C)cc1`, -18.3%. On to `CO[C@@H]1CN(C)C(=O)c2ccc(NC(=O)c3ccc(F)cc3)cc2OC[C@H](C)N(C)C[C@H]1C`, for which the inhibition was 9.99%. Consider `COC(C(=O)Nc1ccc(S(=O)(=O)Nc2ccc(C)c(C)c2)cc1)c1ccccc1` (stereo not given), for which the inhibition is -13.7% [at 12.3 µM]. To `COCCCNC(=O)C[C@H]1C[C@@]2(C(=O)OC)C(=C[C@H](C(C)(C)C)O[C@@H]2C)N(Cc2ccc3c(c2)OCO3)C1=O` belongs -14% [at 12.3 µM]; to `C[C@@H]1CN([C@H](C)CO)C(=O)c2cc(NS(=O)(=O)c3ccccc3)ccc2O[C@H]1CN(C)C(=O)Nc1ccc2c(c1)OCO2`, -19.2%; to `CC(C)NC(=O)N(C)C[C@@H]1OCCCC[C@@H](C)Oc2ccc(NC(=O)NC3CCCCC3)cc2C(=O)N([C@@H](C)CO)C[C@@H]1C`, -9.6%. With `CN(C)c1nc(-c2cccnc2)nc(-c2ccc(Cl)cc2)c1C#N`, the inhibition is -27.7% [at 12.3 µM].

Turning to `CCCCNC(=O)C[C@@H]1C[C@@]2(C(=O)OC)CC(C)(C)CC=C2N(Cc2ccco2)C1=O`, the inhibition was 5.33% [at 12.3 µM]. With `NC(Cc1ccc(F)cc1)c1csc(Nc2nncc3ccccc23)n1` (stereo not given), the inhibition was 58.7% [at 12.3 µM] (active). Then `C[C@@H](CN1C2=NC[C@@H](Cc3ccccc3)N2C[C@H]1Cc1ccc(O)cc1)NC(=O)CCC1CCCCC1`, with -12.9% [at 12.3 µM].
